Source: PubChem
ADAM17 inh – ADAM17 inhibitors, primary screen, biochemical, QFRET; Disintegrin and metalloproteinase domain-containing protein 17 (Homo sapiens), P78536; recombinant ADAM17, EDANS/DABCYL FRET peptide cleavage; inhibition, % at 6.95 µM; 370,000 compounds, 0.83% hits;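 active means inhibition above the mean of compounds lying between control limits plus 3 SD, set per campaign, cut at about 8.5% in these data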;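 further: 0% = DMSO-only wells as the low control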
KLK7 zymogen act – proKLK7 zymogen activators, primary screen, biochemical, fluorescence intensity; 370,000 compounds, 0.9% hits; Kallikrein-7 (Homo sapiens), P49862; purified proKLK7, EDANS-DABCYL substrate fluorescence; 100% is mature enzyme control, 0% vehicle; activation, % at 7 µM;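 active means activation above the mean of all tested compounds plus 3 SD, computed per campaign excluding outliers beyond control limits, cut at about 13% in these data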
Target sequence (P49862 whole entry, looked up): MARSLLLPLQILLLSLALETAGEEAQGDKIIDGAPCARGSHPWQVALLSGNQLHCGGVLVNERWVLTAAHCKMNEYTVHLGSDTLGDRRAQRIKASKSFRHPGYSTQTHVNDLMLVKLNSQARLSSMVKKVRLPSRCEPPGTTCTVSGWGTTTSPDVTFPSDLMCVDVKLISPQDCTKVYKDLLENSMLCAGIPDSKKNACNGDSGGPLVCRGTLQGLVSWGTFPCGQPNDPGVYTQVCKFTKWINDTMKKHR
FGF22 binding – binders of human FGF22 protein, primary screen, FGF22 synaptogenesis inhibitor project, biophysical, thermal shift, single point | AID 651658, 2012 | Fibroblast growth factor 22 (Homo sapiens), Q9HCT0 | recombinant FGF22 thermal shift, SYPRO orange fluorescence; percent of sucrose octasulfate shift, DMSO zero | 340,000 compounds, 1.5% hits | activity (Tm shift, normalised), % at 9.99 µM;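 active means mean Tm shift, scaled 0 neutral to 100 positive control, at about 1.3% or above, every replicate too, limit read from the data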
Target sequence (Q9HCT0 whole entry, looked up): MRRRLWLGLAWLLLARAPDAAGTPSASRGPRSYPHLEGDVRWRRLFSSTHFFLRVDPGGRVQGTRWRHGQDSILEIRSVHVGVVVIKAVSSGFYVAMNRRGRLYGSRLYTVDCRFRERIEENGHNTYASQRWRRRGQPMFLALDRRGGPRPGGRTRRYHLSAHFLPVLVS
ADAM10 inh – human ADAM10 inhibitors, primary screen, biochemical, QFRET, HTS | Disintegrin and metalloproteinase domain-containing protein 10 (Homo sapiens), O14672 | recombinant ADAM10, EDANS/DABCYL FRET peptide cleavage, 3 h | 370,000 compounds, 0.62% hits | inhibition, % at 7 µM | AID 720582, 2013;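 active means inhibition above a per-campaign cutoff equal to the mean of compounds falling between control-based bounds plus 3 SD, cut at about 20% in these data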;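 further: 0% = DMSO wells while the 100% control is not disclosed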
rRNA inh HTS – reduced GFP signal of wild-type E. coli, primary screen, bacterial rRNA inhibitor project, GFP/RFP fluorescence, OD600, single point | E. coli WT GFP vs humanized-ribosome RFP mutants, 24 h; hits give low values; DMSO median 0, no signal -100 | GFP signal change (wild-type ribosome), % (concentration not given with the values) | 350,000 compounds, 1.6% hits | AID 720706, 2013;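 active means significant combined selectivity score with lowered wild-type GFP, culture density cut under 30%, mutant RFP and density less affected; inactive means any of these conditions unmet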
ADAM10 confirm – human ADAM10 inhibitors, confirmation, biochemical, QFRET, triplicate | 2,100 compounds, 1% hits | ADAM10 QFRET peptide cleavage, EDANS fluorescence | inhibition, % at 6.95 µM | shares compounds with ADAM10 inh;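 active means inhibition above about 20% chosen separately for each screening run, limit read from the data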;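 further: 0% = DMSO wells and 100% = marimastat wells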
ADAM17 ctr – ADAM17 inhibitors, counter-screen for ADAM10 exosite inhibitor project, biochemical, QFRET, high throughput | shares compounds with ADAM10 inh | ADAM17 QFRET peptide cleavage, EDANS fluorescence | inhibition, % at 6.95 µM | 2,100 compounds, 0.5% hits | AID 743214, 2013;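 active means mean triplicate inhibition above the solvent-only control wells' mean plus 3 SD, cut at about 12% in these data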;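 further: 0% = DMSO wells and 100% = marimastat wells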
ADAM10 counter – ADAM10 inhibitors, counter-screen for ADAM17 exosite inhibitor project, biochemical, FRET, human ADAM10. shares compounds with ADAM17 inh. recombinant ADAM10, EDANS/DABCYL FRET peptide cleavage, 3 h. inhibition, % at 6.95 µM. 2,900 compounds, 47% hits;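 active means mean inhibition over the triplicate runs exceeds the activity threshold set in the earlier primary screen, cut at about 20% in these data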;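 further: 0% = DMSO wells and 100% = marimastat wells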
ADAM17 confirm – ADAM17 inhibitors, hit retest, confirmation, biochemical, QFRET peptide cleavage; AID 743257, 2014; inhibition, % at 6.95 µM; recombinant ADAM17, EDANS/DABCYL QFRET peptide cleavage; 2,900 compounds, 65% hits; shares compounds with ADAM17 inh;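 active means mean inhibition across replicates above the hit cutoff set in the primary screen, cut at about 8.5% in these data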;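 further: 0% = DMSO wells and 100% = marimastat wells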
The depositor's hits bear a star; x = not tested or not shown. Sampled rows, rich in hits. Any-hit rate of the full collection: about 3.8%.

SMILES	ADAM17 inh	KLK7 zymogen act	FGF22 binding	ADAM10 inh	rRNA inh HTS	ADAM10 confirm	ADAM17 ctr	ADAM10 counter	ADAM17 confirm
C=C(C)COc1ccc(-c2[nH]ncc2-c2ccccc2OC)c(O)c1	18*	-1	x	29*	x	11	3	37*	19*
Nc1cc(C(=O)OCC(=O)N2CCOCC2)ccc1Cl	-54	1	-1	-122	13	x	x	x	x
C[C@@]12C(=O)N(c3cccc(F)c3)C(=O)N1[C@@H]1c3ccccc3OC[C@@H]1[C@H]2c1ccccc1	11*	0	-1	23*	-3	5	2	5	7
O=C(Nc1ccc(Br)c(C(F)(F)F)c1)c1ccccc1	13*	0	1	35*	-26	2	1	25*	15*
COc1ccc2c3c([nH]c2c1)[C@H](CO)N(Cc1ccncc1)CC31CN(C(=O)c2cccnc2)C1	x	x	x	x	0	x	x	x	x
C[C@@H]1CN([C@@H](C)CO)C(=O)c2cccc(N(C)C)c2O[C@H]1CN(C)C(=O)Nc1ccc2c(c1)OCO2	x	x	-1	x	-2	x	x	x	x
CCc1ccc(NC(=O)C(C)OC(=O)c2ccc(NS(=O)(=O)c3ccc(C)c([N+](=O)[O-])c3)cc2)cc1 (centres undefined)	12*	0	0	29*	-1	5	1	27*	17*
CC(=O)c1cccc(NC(=O)C2C(c3ccccc3)C2(Cl)Cl)c1 (centres undefined)	2	1	0	-2	-49	x	x	x	x
Cc1noc(C)c1COc1ccc(C(=O)OCc2nnc(-c3ccc(Cl)cc3)o2)cc1	12*	0	x	22*	x	2	1	21*	14*
O=C(C[C@@H]1CC[C@H]2[C@@H](COC[C@H](O)CN2C(=O)c2ccncc2)O1)NCc1cccc(F)c1	x	x	0	x	5	x	x	x	x
CN(CC(=O)Nc1cccc(F)c1)C(=O)c1cccc(S(=O)(=O)N2CCN(c3ccc(F)cc3)CC2)c1	15*	0	0	20*	x	3	1	23*	10*
O=S(=O)(c1c(F)cccc1F)N(CCc1ccc(F)cc1)C[C@@H](O)COCc1ccccc1	15*	0	0	27*	-7	7	1	39*	19*
COc1ccccc1/C=C/CN1CCN(Cc2ccc(C)o2)C(CCO)C1 (centres undefined)	0	0	x	-3	x	x	x	x	x
COc1ccc(NC(=O)Nc2ccc3c(c2)C(=O)N([C@@H](C)CO)C[C@H](C)[C@@H](CN(C)S(=O)(=O)c2ccc(Cl)cc2)OCCCC[C@H](C)O3)cc1	x	x	0	x	7	x	x	x	x
CCN(CC)S(=O)(=O)c1ccc(NC(=O)COC(=O)CCc2cc(OC)c(OC)c(OC)c2)cc1	11*	-1	x	28*	x	6	1	5	3
C[C@H]1CN([C@@H](C)CO)S(=O)(=O)c2ccc(C3=CCCC3)cc2O[C@H]1CN(C)S(C)(=O)=O	x	x	x	x	-2	x	x	x	x
COc1ccc2c3c([nH]c2c1)[C@@H](CO)N(C(=O)CN1CCOCC1)CC31CN(C(=O)NC(C)C)C1	x	x	0	x	6	x	x	x	x
CCOC(=O)Cn1c2ccccc2c2nc3ccccc3nc21	-5	0	x	-19	x	x	x	x	x
Cc1cc(C(=O)Nc2cccc3c2O[C@@H](CN(C)S(=O)(=O)c2ccc(F)cc2)[C@H](C)CN([C@H](C)CO)C3=O)n(C)n1	x	x	0	x	-4	x	x	x	x
Cc1noc(C)c1S(=O)(=O)N(C)C[C@H]1Oc2ccc(NC(=O)Nc3ccccc3)cc2CC(=O)N([C@H](C)CO)C[C@@H]1C	x	x	x	x	2	x	x	x	x
Cc1ccc(S(=O)(=O)N(CC(=O)Nc2ccc(Cl)c([N+](=O)[O-])c2)C2CCCCC2)cc1	14*	-1	x	25*	x	10	2	25*	14*
COc1ccc(Cl)cc1NC(=S)NCCc1c[nH]c2ccccc12	10*	0	x	22*	x	4	1	36*	21*
CC(C)(C)S(=O)N1Cc2cc(C(=O)NCc3ccc4c(c3)OCO4)nc(-c3cccc(-c4ccccc4)c3)c2[C@@H]1CCO (some centres undefined)	9.2*	-1	0	26*	1	8	3	10	9.3*
CC(C)n1c(=S)[nH]c2ccccc2c1=O	-2	0	x	5	x	x	x	x	x
Cc1ccc(C(=O)Nc2nnc(NC(=S)Nc3ccccc3)s2)cc1	9.2*	-1	41	24*	2	12	4	-9	3
O=C(NNC(=O)c1ccc([N+](=O)[O-])o1)c1ccccc1	0	1	x	8	x	x	x	x	x
Cc1ccc(-c2ccc(CN3C(CC(C)C)C(=O)N(Cc4cn(CCC5OCCO5)nn4)CCS3(=O)=O)cc2)cc1 (centres undefined)	9.8*	0	0	26*	5	6	3	26*	23*
